# Data from PubChem BioAssay AID1851 (National Center for Advancing Translational Sciences (NCATS), 2009).
# About 2,600 (16%) of roughly 16,000 compounds were called active. Another 20% or so got no clear call; they are omitted. Calls come from the whole dose curve; as a rule, active = well fitted curve in the direction sought with a large enough effect; inconclusive = small, poorly fitted or top-dose-only effect, or effect the other way; inactive = no such curve, though single readings can be large or run the other way. Not all results are given here.
# Molecular target: Cytochrome P450 2D6 (Homo sapiens) (UniProt P10635)
# Assay: Cytochrome panel assay with activity outcomes
# Settings: recombinant CYP, pro-luciferin dealkylation, luminescence, p450-cyp2d6; series mostly up to 57.1 µM
# % is set by controls: 0 for no effect and ±100 for the full control effect.
# Sequence of Cytochrome P450 2D6 (Homo sapiens) (P10635 whole entry, looked up): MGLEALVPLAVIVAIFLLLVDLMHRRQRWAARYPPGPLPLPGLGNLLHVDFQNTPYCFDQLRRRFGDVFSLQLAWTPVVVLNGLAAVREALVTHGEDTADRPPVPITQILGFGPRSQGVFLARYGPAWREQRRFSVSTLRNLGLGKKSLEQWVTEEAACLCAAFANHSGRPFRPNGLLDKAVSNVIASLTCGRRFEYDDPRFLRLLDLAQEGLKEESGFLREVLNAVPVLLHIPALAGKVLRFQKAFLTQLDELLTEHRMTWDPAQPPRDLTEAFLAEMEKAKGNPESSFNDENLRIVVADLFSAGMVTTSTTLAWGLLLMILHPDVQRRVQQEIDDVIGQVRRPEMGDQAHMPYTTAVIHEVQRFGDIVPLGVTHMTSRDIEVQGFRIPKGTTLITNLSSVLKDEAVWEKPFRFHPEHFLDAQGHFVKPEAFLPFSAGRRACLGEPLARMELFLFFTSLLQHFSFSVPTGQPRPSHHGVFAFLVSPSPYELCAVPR
Structure (SMILES),AC50,"activity, negative = inhibition"
c1ccc(-c2ccc3c(c2)c2c4n3CCN=C4CCC2)cc1,inactive,–
CCN(CC)C(=O)N1CCN(C)CC1,inactive,–
Cc1ccc(SCCNC(=S)Nc2ccc(C)c(C)c2)cc1,4.47 µM (active),–
COc1cc2c(cc1OC)C(c1ccc(N)cc1)=NNC(=O)C2,inactive,–
CNc1cc(CS(=O)c2ccccc2)nc(-c2ccccc2)n1 (configuration not stated),inactive,–
Cc1nc2cnc(Oc3cccc(Cl)c3)nc2n(C2CC2)c1=O,inactive,–
CCOc1cc(C#N)c(NC(=O)c2cccnc2)cc1OCC,inactive,–
Cc1c(Cl)cnc(NC(=O)COC(=O)CCS(=O)(=O)c2ccccc2)c1Cl,inactive,–
CCOC(=O)Nc1ccc2c(c1)N(C(=O)CCN1CCOCC1)c1ccccc1S2,inactive,–
COCC(=O)N1CCC[C@@]2(CCN(C(=O)Nc3cccc(F)c3)C2)C1,inactive,–
COc1ccc(C(=O)N/N=C/c2cccc3cccnc23)cc1,inactive,–
Cc1ccc(-n2c(SCC(=O)NCc3ccco3)nc3sc4c(c3c2=O)CC(C)(C)SC4)cc1,2.82 µM (active),–
CN(C)c1ncc2nc(-c3cccs3)c(=O)n(-c3ccccc3)c2n1,inactive,–
CC(=O)N1CCC[C@@]2(CCN(c3ccccc3)C2)C1,inactive,–
Cc1nc(S(=O)(=O)N(C)c2ccccc2)c(C#N)c(C)c1Cl,inactive,–
Nc1c(-c2cccs2)cnn1-c1nc(-c2ccc(Cl)cc2Cl)cs1,inactive,–
O[C@@H]1[C@@H](OCc2ccccc2)OC[C@H](O)[C@@H]1O,–,0.194% [at 11.4 µM] (inactive)
CC(=O)c1cc(CC=C(C)C)c(O)cc1O,14.1 µM (active),–
Cc1nc2c(C)cccn2c1/C(O)=C1\C(=O)C(=O)N(CCN2CCOCC2)C1c1cccs1 (configuration not stated),inactive,–
O=S(=O)(c1ccccc1)N1CCC2(CC1)CN(Cc1ccccc1)C2,0.158 µM (active),–
CCS(=O)(=O)N1CCC(C(=O)NCCCOC)CC1,inactive,–
COc1cc(O)c2c(O)c3c(c4c2c1[C@@]1(C4)C(C)=CCCC1(C)C)[C@H](O)[C@@]1(O)CC(=O)C(C(N)=O)=C(O)[C@]1(O)C3=O,–,-15.8% [at 11.4 µM] (inactive)
COc1ccc(C2CC(C(F)(F)F)n3nc(C(=O)N(C)Cc4cn(C)nc4C)c(Cl)c3N2)cc1 (configuration not stated),inactive,–
COc1cccc(Nc2ncc3nc(-c4ccc(F)cc4)c(=O)n(C)c3n2)c1,inactive,–
O=C(Cn1cnc2c(oc3ccccc32)c1=O)NCc1ccco1,inactive,–
O=C1c2ccccc2C(=O)N1CC(=O)N1c2ccccc2CCc2ccccc21,inactive,–

Structure (SMILES),AC50,"activity, negative = inhibition"
CCC(CC)C(=O)Nc1c2cnn(-c3ccccc3)c2nc(=O)n1-c1ccccc1,inactive,–
Cc1ccccc1CS(=O)(=O)CCC(=O)NCCCN1CCN(c2ccccc2F)CC1,3.55 µM (active),–
CN(C)CC[C@@H](c1ccccc1)c1ccccn1,inactive,–
Cc1ccc(CS(=O)(=O)CCC(=O)NCc2cccs2)cc1,11.2 µM (active),–
COc1ccc(C(=O)N2CCC[C@@]3(CCN(c4cccc(-c5ccccc5)c4)C3)C2)cc1,inactive,–
CSC1=N/C(=C\c2ccc(C)cc2)C(=O)S1,inactive,–
COC(=O)CN1C(=O)S/C(=C/c2ccc(N3CCCCC3)o2)C1=O,inactive,–
CO[C@H]1C[C@@H]2C[C@H](O)C[C@@H](CC(=O)O[C@@H](/C=C\CC(C)C)C[C@@H]3CC[C@H](C)[C@@H](C1)O3)O2,–,-2.62% [at 11.4 µM] (inactive)
COc1ccccc1C(=O)N/C(=C/c1ccc(Br)cc1)C(=O)NCC(=O)O,inactive,–
Cc1ccc(CS(=O)(=O)CCC(=O)NCCCN2CCCC2)cc1,inactive,–
CCC(=O)NC(=S)Nc1ccc(S(=O)(=O)NC(C)=O)cc1,inactive,–
CC1=C(C#N)C(NC(=O)C2CCCCC2)(C(F)(F)F)C(=O)N1 (configuration not stated),inactive,–
CCOC(=O)C1=C(C)NC(C)=C(C(=O)OC)[C@@H]1c1cccc([N+](=O)[O-])c1,inactive,–
O=C(NCc1cccnc1)c1sc2cc(Cl)ccc2c1Cl,inactive,–
Cc1ccccc1-c1nc(-c2ccc(NC(=O)c3cccs3)cc2)no1,inactive,–
C[C@@H](C(=O)Nc1ccc2ccccc2c1)[C@@H]1C[C@@]1(C)[C@@H](NS(=O)(=O)c1ccc(-c2ccccc2)cc1)c1ccccc1,inactive,–
N#Cc1ccc(C(=O)Nc2ccc(N3CCN(C(=O)c4ccco4)CC3)cc2)c(F)c1,inactive,–
COCCNc1nc(-c2c(C)noc2C)nc2ccccc12,inactive,–
COc1ccc(C2=C(C#N)C(=O)OC2)cc1,inactive,–
Cn1cnc([N+](=O)[O-])c1Sc1nc(N)nc2c1ncn2[C@H]1C[C@H](O)[C@@H](CO)O1,–,4.56% [at 11.4 µM] (inactive)
C=CC[C@@H](C(=O)O)c1ccccc1,–,1.94% [at 11.4 µM] (inactive)
C[C@H]1C[C@H]2[C@H]3CCC4=CC(=O)C=C[C@@]4(C)[C@]3(F)[C@H](O)C[C@]2(C)[C@@]1(O)C(=O)COP(=O)(O)O,–,2.95% [at 11.4 µM] (inactive)
O=C(CSc1ncnc2nc[nH]c12)c1ccccc1,–,-6.92% [at 11.4 µM] (inactive)
COC(=O)c1cc(=O)[nH]c(=O)[nH]1,–,-4.62% [at 11.4 µM] (inactive)
CC1CCN(c2ccc(NC(=S)NC(=O)c3ccco3)cc2)CC1,inactive,–
O=C(c1csnn1)N1CCC2(CCCN(Cc3ccccc3)C2)CC1,1.26 µM (active),–

Structure (SMILES),AC50,"activity, negative = inhibition"
COc1cccc(-c2nc(NC3CCNCC3)c3ccccc3n2)c1,inactive,–
CCOC(=O)c1c(C)[nH]c2ccc3c(c12)CN1CCc2cc(OC)ccc2[C@@H]1O3,inactive,–
CC(C)C[C@H](NC(=O)[C@@H](O)[C@@H](N)Cc1ccccc1)C(=O)O,inactive,–
CC(=NC1CCCCC1)c1ccccc1O,–,-7.44% [at 11.4 µM] (inactive)
CCN(CC)c1ncnc2c1sc1nc(C)cc(C)c12,inactive,–
Cc1c(-c2ccc(O)cc2)nn(-c2ccc(O)cc2)c1-c1ccc(OCCN2CCCCC2)cc1,inactive,–
COc1ccc(CNC(=O)c2cnc(C)cn2)cc1,inactive,–
O=c1[nH]ccc2c(O)cccc12,inactive,–
Cn1cc(-c2nc3cnc(Oc4cccc(Cl)c4)nc3n(CCC#N)c2=O)c2ccccc21,inactive,–
O=C(NCCCN1CCc2ccccc2C1)C1CCN(S(=O)(=O)N2CCCC2)CC1,7.94 µM (active),–
O=C(NC(NC(=S)Nc1cc(Cl)ccc1Cl)C(Cl)(Cl)Cl)c1ccco1 (configuration not stated),11.2 µM (active),–
Fc1ccc(C(OCCCc2cnc[nH]2)c2ccc(F)cc2)cc1,0.631 µM (active),–
CN1CCN(c2cc(-c3ccc(N(C)C)cc3)ncn2)CC1,inactive,–
CC(C)Cn1c(SCC(=O)c2c(N)n(C)c(=O)n(C)c2=O)nc2ccccc21,inactive,–
O=C(Nc1ccccc1C(=O)O)c1ccc2ccccc2n1,inactive,–
CCCCN(C(=O)NC(=O)Nc1ccccc1OCC)S(C)(=O)=O,inactive,–
COc1ccc2[nH]cc(CCNc3ncncc3-c3ccccc3OC)c2c1,1.26 µM (active),–
CCOc1ccc2nc(NC(=O)c3ccc(S(=O)(=O)N4CCOCC4)cc3)sc2c1,inactive,–
COC(=O)c1cc(/C=C/c2ccccc2)on1,inactive,–
O=C(c1cnccn1)N1CCC2(CCCN(C(c3ccccc3)c3ccccc3)C2)CC1,10 µM (active),–
COc1ccccc1CCn1c(=O)c(-c2ccc(F)cc2)nc2cncnc21,inactive,–
c1ccc2c(Nc3ccncc3)nc(-c3ccc4c(c3)OCO4)nc2c1,20 µM (active),–
C[C@@H]1c2cccc(O)c2C(O)=C2C(=O)[C@@]3(O)C(O)=C(C(N)=O)C(=O)[C@@H](N(C)C)[C@@H]3[C@@H](O)[C@@H]21,inactive,–
O=C(Nc1cccc(C(F)(F)F)c1)N(Cc1ccc(Cl)cc1)CC(O)C(F)(F)F (configuration not stated),15.8 µM (active),–
Cc1ccc(N=Nc2c(=O)[nH]n3c(C)cc(C)nc23)cc1,inactive,–
C/C(=N\NC(=O)c1cccc(C)c1)c1cccc(NC(=O)c2ccco2)c1,inactive,–

Structure (SMILES),AC50,"activity, negative = inhibition"
c1ccc2cc(C3=NCCN3)ncc2c1,inactive,–
C=CCSC[C@@H]1Nc2cc(Cl)c(S(N)(=O)=O)cc2S(=O)(=O)N1,–,-3.49% [at 25.6 µM] (inactive)
CN(C)c1nc(C#N)nc(N2CCOCC2)n1,inactive,–
CC(=O)c1cc(C)ccc1OC(=O)CCN1C(=O)C2C3c4ccccc4C(c4ccccc43)C2C1=O (configuration not stated),inactive,–
O=c1c(-c2cc(F)cc(F)c2)nc2cnc(Oc3ccccc3)nc2n1C1CC1,inactive,–
O=C(COc1ccc2ccccc2c1)N1CCN(C(=O)c2cccnc2)CC1,inactive,–
COc1ccc(NC(=O)N2CC3(CCN(C(=O)c4c(C)noc4C)CC3)C2)cc1,inactive,–
Cc1cc(C(=O)Nc2ccc(N3CCOCC3)cc2)c2ccccc2n1,14.1 µM (active),–
CCOC(=O)c1cnn(-c2cc(Oc3ccccc3)ncn2)c1N,inactive,–
O=C(Nc1cccc(F)c1)N1CCCC2(CCN(C(=O)c3cnccn3)CC2)C1,inactive,–
O=[N+]([O-])c1ccc(C2CCCC/C2=N\OCc2cccc(F)c2)c([N+](=O)[O-])c1 (configuration not stated),inactive,–
O=c1c(-c2cc(F)cc(F)c2)nc2cncnc2n1-c1ccccc1,inactive,–
COc1ccccc1-c1nccc(-n2ccnc2)n1,15.8 µM (active),–
Cc1cc(C(=O)Nc2c(C)n(C)n(-c3ccccc3)c2=O)c2ccccc2n1,inactive,–
C/C(N)=C(/C#N)C(=O)COc1ncnc2ccc(Br)cc12,inactive,–
COc1cccc(/C=N/n2c(=S)n(C)c3cc(C)c(C)cc32)c1OC,inactive,–
COc1ccc2c(c1)OC1=C(C(=O)CCC1)C2C1=C(O)CCCC1=O (configuration not stated),inactive,–
N#Cc1nc(-c2ccc(F)cc2)oc1N1CCCC1,inactive,–
O=C(N/N=C/c1cccc([N+](=O)[O-])c1)c1cc2c(ccc3ccccc32)o1,inactive,–
CC(C)c1nc2oc3ccccc3c(=O)c2c(=O)n1-c1ccccc1,inactive,–
Cc1noc(NS(=O)(=O)c2ccc(N)cc2)c1C,inactive,–
N[C@H](C(=O)O)[C@H](OCc1ccccc1)C(=O)O,7.94 µM (active),–
COc1cc(OC)c(NC(=S)Nc2cccc(C(C)=O)c2)cc1Cl,15.8 µM (active),–
CC(C)CN1CC[C@@]2(CCCN(C(=O)c3cc(C(F)(F)F)cc(C(F)(F)F)c3)C2)C1,inactive,–
